Screening results as filed in PubChem.
Dicer inh = inhibitors of human Dicer processing of pre-microRNA; Q9UPY3; cat-ELCCA pre-miR-21 Dicer processing, chemiluminescence; stronger effect = higher value; z-score at 25 µM; 6% of 47,000 active; AID 1347074; in the data active means z-score above about 3, passing the limit was not always enough;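 further: plate controls were vehicle for no effect and no enzyme for full effect; higher signal means more uncleaved substrate so more Dicer inhibition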
* hit, by the source's call. Only a selection was taken, and hits are over-represented in it overall.

SMILES | Dicer inh
O=C1c2ccccc2NC(c2ccc3c(c2)OCO3)N1Cc1ccccc1 (configuration not stated) | 3.4*
Cc1cc(C)nc(NS(=O)(=O)c2ccc(NC(=O)Nc3cscc3-c3ccccc3)cc2)n1 | 7.3
COC(=O)Nc1ccc(S(=O)(=O)N2CCCc3ccccc32)cc1 | 0.04
COc1ccccc1Nc1nc(N)nc(CN2CCN(C)CC2)n1 | 0.45
CC1(C)OC(=O)C2(C(=O)O1)C1C3C4CC5C6C4C1C6C2C53 (configuration not stated) | 0.94
NC(=O)c1c(NC(=O)CSc2ccc(Cl)cc2)sc2c1CCCC2 | -1.4
COc1ccc(O)c(C2=NN3C(C2)c2ccccc2OC3c2cc(OC)ccc2OC)c1 (configuration not stated) | 1.7
N=C1SCC(=O)N1c1ccc(Cl)cc1Cl | -0.92
Cn1c(=O)c2[nH]c(CN3CCOCC3)nc2n(C)c1=O | -2.3
Cc1cc(SCC2=NNC(=O)/C2=C/N(C)C)c(Cl)cc1Cl | -3.1
O=c1nc2n(-c3ccc([N+](=O)[O-])cc3)nc(-c3ccc(Cl)cc3Cl)n2nc1Cc1ccc(Cl)cc1 | 0.99
Cc1ccc(S(=O)(=O)NC2=NCN(CCc3ccccc3)CN2)cc1 | -1.2
O=C(c1cc(O)c(O)c([N+](=O)[O-])c1)c1ccccc1F | -0.16
O=C(Cn1cnc2c(cnn2-c2ccccc2)c1=O)c1ccc(Cl)cc1 | -0.65
Cc1ccc(C2c3c(oc4ccc(F)cc4c3=O)C(=O)N2c2nc(C)c(C)s2)cc1 (configuration not stated) | 0.21
COc1ccc(Cl)cc1N1C(=O)C2C(c3ccccc3)OC3(C(=O)c4ccccc4C3=O)C2C1=O (configuration not stated) | 4.1*
COc1ccccc1C1CCN(S(=O)(=O)c2ccc(C)cc2)CC1 | -0.71
Cc1c(S(=O)(=O)Oc2ccccc2Cl)sc2ccc(Cl)cc12 | -0.86
O=C(O)CCSc1n[nH]c(=O)[nH]c1=O | 4.8*
CCCN1C(=O)N(C)C2NC(=O)NC21 (configuration not stated) | 0.55
Nc1cc(-c2ccc(OC(F)(F)F)cc2)nn1-c1ccc(Cl)cc1 | -0.81
Clc1ccccc1Cc1cn2cc(-c3ccccc3)nc2s1 | 4.1*
CCCNC(=O)NCCN1CCNC1=O | -0.07
CC(=O)COc1nc2c(c(-c3ccc(Cl)cc3)c1C#N)CCc1ccccc1-2 | 3.2*
O=C(COc1ccc(Cl)cc1)Nc1c[nH]c(=O)[nH]c1=O | 4.1*
SMILES | Dicer inh
COC(=O)c1cn(CCOc2ccc(F)cc2)c2ccccc12 | 2.2
C=CCn1c2ccccc2c2nnc(SCC(=O)c3ccccc3)nc21 | 0.57
CCc1ccc2[nH]c(C(=O)NCc3cc(Cl)ccc3Cl)cc2c1 | -4.1
O=C(O)COCC(=O)Nc1ccccn1 | 0.85
CCCC(=O)N(c1ccc2oc(=O)sc2c1)S(=O)(=O)c1ccc(Cl)cc1 | 2.1
O=C1C(=O)N(CCCn2ccnc2)C(c2ccco2)/C1=C(\O)c1ccc(Cl)cc1 (configuration not stated) | -0.15
CC(C)OC(=O)Cn1c(=O)oc2ccccc21 | 4*
COc1ccc(O)c(C2=NN3C(C2)c2cccc(OC)c2OC3c2cccc(OC)c2OC)c1 (configuration not stated) | 2.1
CCNC(=O)NNc1c(Cl)cncc1Cl | -3.7
CCOC(=O)/C(C#N)=C/C=C(/c1ccc(Cl)cc1)N1CCOCC1 | 0.23
C=CCn1c(SCC(=O)c2ccccc2F)nc2sc(C)c(C)c2c1=O | -1.2
Cn1c(Oc2ccc(Br)cc2)nc2c1c(=O)n(Cc1ccc(Br)cc1)c(=O)n2C | 1.2
Cc1ccc(S(=O)(=O)N/N=C/c2ccc(Cl)cc2)cc1 | -0.02
CC(Sc1nc2ccccc2n1Cc1ccccc1)C(=O)O (configuration not stated) | 0.76
CSc1nc2c(c(=O)n1C)C1(CCCC1)Cc1ccccc1-2 | 4.2*
C=CCn1c(SCC(=O)NN)nnc1-c1ccccc1 | 0.79
CNC(=O)C(COCc1ccccc1)NC(=O)OC(C)(C)C (configuration not stated) | -0.46
CCOc1ccc(/C=C/c2nc(-c3ccc(OC)c(OC)c3)no2)cc1OCC | 5.2*
Nc1ccc(-c2nc3ccccc3n2CCOc2ccccc2)cc1 | 4.3*
COc1ccc(C2SCCN2S(=O)(=O)c2cccc(C)c2)cc1 (configuration not stated) | 6.2*
Cc1ccc(O)c(C2=NN3C(C2)c2ccccc2OC3c2ccsc2)c1 (configuration not stated) | 2.9
O=C(COC(=O)c1ccc(C(O)c2ccccc2)cc1)c1ccccc1 (configuration not stated) | 4*
Cc1cc(OS(=O)(=O)CS(=O)(=O)Oc2ccc(Cl)c(C)c2)ccc1Cl | 0.53
O=C(Nc1csc(C(F)(F)F)c1-c1ccccc1)C(Cl)Cl | 1.1
CC(C)(C)OC(=O)NCCN=Cc1ccc(Cl)cc1Cl | -1.2
SMILES | Dicer inh
O=C(C1=C(O)C(=O)N(Cc2cccnc2)C1c1ccc(Cl)cc1)c1cccs1 (configuration not stated) | 0.65
Cc1ccc(-c2nc(NC(=O)c3c(F)cccc3F)sc2C)cc1Cl | 1.3
CCOc1cc(C2c3c(oc4ccc(F)cc4c3=O)C(=O)N2Cc2ccc(F)cc2)ccc1O (configuration not stated) | 0.89
Cc1cc(C)c(C)c(C(=O)/C=C/C(=O)O)c1C | 0.97
N/C(=N/S(=O)(=O)c1cc(C(F)(F)F)cc(C(F)(F)F)c1)c1ccc(Cl)cc1 | 1.9
NC(=O)c1c(NC(=O)c2ccc(F)cc2)sc2c1CCCC2 | -0.42
CCS(=O)(=O)N1CCN(c2nc(-c3ccccc3)ns2)CC1 | -0.23
Cn1cc(Cl)c(C(=O)Nc2ccc(F)cc2F)n1 | -0.87
Cc1nnc2c3c4c(sc3ncn12)CC(C)CC4 (configuration not stated) | 0.82
CCOC(=O)CSc1nc(-c2ccccc2OC)nc(C)c1C(C)=O | 2.2
CCCCc1ccc(NC(=O)CSc2cccc(Cl)c2Cl)c(C)c1 | -1.1
